The source of these data is PubChem BioAssay.

Assay [1] deals with Wnt5a (protein binding on small-molecule microarray). Nature of the assay: small molecules binding Wnt5a protein – biophysical, small-molecule microarray, 635/667 nm fluorescence, primary screen (AID 1142).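 Note: fluorescence read at 667 nm with signal to noise per printed feature.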 The note with it: 635 nm fluorescence, higher = more signal.
A short description of assay [2]: ATP-based viability of Huh7 replicon cells – cell-based, CellTiter-Glo luminescence, basal, 48 h, cytotoxicity control for HCV replication inhibitor project, primary screen (AID 1143).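 Note: Huh7 hepatoma cells carrying a hepatitis C replication reporter with no stimulus; test concentration not given here.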 The note with it: higher = more signal, called active from +8 up or from −8 down. For orientation: A replicon is a self-replicating genome or part of one, used to study replication in cells.

Assay [3] in a line: Pseudomonas biofilm growth suppression – PAO1 strain, BacTiter-Glo luminescence, LB-PBS, primary screen (AID 1144). The note with it: P. aeruginosa PAO1 biofilm, 12 h, higher = more signal.
Assay [4] in a line: basal CRE-LacZ reporter activity in PC12 – cell-based, unstimulated, primary screen (AID 1145). The conditions noted are these: no forskolin, luminescence, 4.5 h, higher = more signal, called active from +8 up or from −8 down.
Assay [5] is described as follows: forskolin-driven CRE-LacZ activity in PC12 – cell-based, CRE-LacZ reporter, forskolin-stimulated, primary screen (AID 1146).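 Note: PC12 cells with 6xCRE LacZ reporter stimulated by forskolin 10 µM; beta-galactosidase reporter signal reflecting CREB driven transcription.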 The conditions noted are these: luminescence, 4.5 h, higher = more signal, called active from +8 up or from −8 down.
Assay [6] concerns the target Streptavidin (Streptomyces avidinii) (UniProt P22629). Nature of the assay: compounds binding control protein streptavidin – biophysical, small-molecule microarray, 635/667 nm fluorescence, artefact control for SMM compound annotation, primary screen (AID 1147).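 Note: signal reflects streptavidin binding to arrayed compounds as a control protein.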 The conditions noted are these: higher = more signal.
The nature of assay [7]: probe aInhba binding on compound microarray – biochemical, small-molecule microarray, 635/667 nm fluorescence, primary screen (AID 1148).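 Note: score merges 667nm spot fluorescence with signal-to-noise for antibody binding to printed compounds.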 The note with it: higher = more signal.
The target of assay [8] is Torsin-1A (Homo sapiens) (UniProt O14656). Nature of the assay: TOR1A wild-type binding on microarray – cell lysate, small-molecule microarray, lysate, 635/667 nm, primary screen (AID 1149). The note with it: COS7 hTOR1A-WT lysate, 635 nm fluorescence, higher = more signal.
Assay [9] shares this target. Kind of assay: torsin A mutant lysate binding on microarrays – cell lysate, small-molecule microarray, COS7 lysate, 635/667 nm fluorescence, primary screen (AID 1150).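 Note: score pools 667 nm emission and signal to noise measuring lysate protein binding.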 The note with it: COS7 hTOR1A mutant lysate, 635 nm fluorescence, higher = more signal.
Assay [10] deals with Sonic hedgehog protein (Shh). Kind of assay: Sonic hedgehog microarray binding compounds – biochemical, small-molecule microarray, 635/667 nm fluorescence, primary screen (AID 1151).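 Note: Shh protein binding to compounds spotted on small-molecule microarray slides; score combines spot fluorescence intensity with signal-to-noise across triplicate slides.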 The conditions noted are these: 635 nm fluorescence, higher = more signal.

Activity calls are given as the source filed them. Unless noted, the rule behind the calls is not given here.

Torsin-1A (Homo sapiens), sequence (O14656 whole entry, looked up): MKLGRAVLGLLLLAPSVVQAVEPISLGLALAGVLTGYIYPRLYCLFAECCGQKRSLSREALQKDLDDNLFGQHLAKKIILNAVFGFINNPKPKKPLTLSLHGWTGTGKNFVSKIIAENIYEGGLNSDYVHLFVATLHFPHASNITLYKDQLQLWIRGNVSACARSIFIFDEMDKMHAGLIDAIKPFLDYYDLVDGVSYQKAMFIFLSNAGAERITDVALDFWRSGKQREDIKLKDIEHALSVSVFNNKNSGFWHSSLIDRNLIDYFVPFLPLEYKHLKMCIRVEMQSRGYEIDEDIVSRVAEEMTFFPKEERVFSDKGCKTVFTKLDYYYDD
Streptavidin (Streptomyces avidinii), sequence (P22629 whole entry, looked up): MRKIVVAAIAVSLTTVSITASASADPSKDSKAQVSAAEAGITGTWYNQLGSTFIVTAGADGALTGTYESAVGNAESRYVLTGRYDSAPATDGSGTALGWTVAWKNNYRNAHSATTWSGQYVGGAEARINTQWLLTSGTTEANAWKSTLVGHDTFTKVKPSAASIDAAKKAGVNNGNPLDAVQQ

`CC1(C)C(=O)C(c2ccccc2)=C2CN3C(=O)N(CCc4ccccc4)C(=O)C3(Cc3ccccc3)C=C21` (stereo not given): the composite z-score is 0.114 in [1]; 0.982 in [6]; 0.134 in assay [7]; 0.736 with Torsin-1A (Homo sapiens) [8]; -0.244 with Torsin-1A (Homo sapiens) [9]; -1.07 in [10]. For the same compound, the z-score was -1.13 (inactive) in assay [2], -0.741 (inactive) in [3], 0.576 (inactive) in assay [4] and 0.15 (inactive) in assay [5].
Take `CC(C)NC(=O)[C@@H]1c2ccccc2C(=O)N(C2CCCCC2)[C@H]1c1ccc(CO)cc1`: the composite z-score in [1] was 0.242; in assay [6], -0.148; in assay [7], 0.152; in the assay with Torsin-1A (Homo sapiens) [8], 0.13; in the assay with Torsin-1A (Homo sapiens) [9], -0.28; in assay [10] it was 0.0045. Further, the z-score is -1.17 (inactive) in [2], 0.0353 (inactive) in assay [3], -0.529 (inactive) in [4] and -0.579 (inactive) in [5].
As to `COCCOC(=O)N1C(=O)[C@@]2(c3cc(C#CC4=CCCCC4)ccc31)[C@H](c1ccc(OCCO)cc1)N1[C@H](c3ccccc3)[C@H](c3ccccc3)OC(=O)[C@H]1[C@@H]2C(=O)Nc1nc2ccccc2s1`, the composite z-score in [1] was 0.329; in [6] it was 1.27; in assay [7], -0.0178; in the assay with Torsin-1A (Homo sapiens) [8], -0.0779; with Torsin-1A (Homo sapiens) [9], 0.394; in assay [10], 0.911. For the same compound, the z-score is -3.52 (inactive) in assay [2], -2.45 (inactive) in assay [3], -1.16 (inactive) in assay [4] and -0.482 (inactive) in assay [5].
As for `O=C1OCCC/C=C\[C@H]2OC34C=CCN(Cn5nnc6ccccc65)C(=O)[C@H]3N(CCCO)C(=O)[C@@H]4C12` (stereo not given in full), the composite z-score in assay [1] is -0.8; in [6], -1.29; in assay [7] it was -0.182; with Torsin-1A (Homo sapiens) [8], -2.04; in the assay with Torsin-1A (Homo sapiens) [9], 1.14; in assay [10], -0.144. In addition, the z-score in assay [2] is 0.464 (inactive); in assay [3], -0.354 (inactive); in [4], -0.623 (inactive); in assay [5] it was 0.168 (inactive).
Take `C=CCOC(=O)[C@@H]1[C@H]2C(=O)O[C@H](c3ccccc3)[C@H](c3ccccc3)N2[C@H](c2ccc(OCCOC(=O)[C@H]3C[C@H]4C(=O)N[C@@H](CC(C)C)C(=O)N4[C@H]3c3cccc(OCCO)c3)cc2)[C@@]12C(=O)Nc1ccc(I)cc12`: the composite z-score in assay [1] was 0.289; in assay [6], 0.332; in assay [7] it was 0.247; in the assay with Torsin-1A (Homo sapiens) [8], 1; in the assay with Torsin-1A (Homo sapiens) [9], 1.15; in [10], 2.06. In addition, the z-score in [2] is -2.48 (inactive); in [3] it was -0.174 (inactive); in [4], 0.419 (inactive); in [5] it was -0.0639 (inactive).
Consider `O=C1O[C@@H](c2ccccc2)[C@@H](c2ccccc2)N2[C@@H](c3ccccc3OCCO)[C@]3(C(=O)Nc4ccc(C#CC5(O)CCCCCC5)cc43)[C@@H](C(=O)NC[C@H](O)c3ccccc3)[C@H]12`, for which the composite z-score was 0.602 in [1]; 0.329 in assay [6]; 1.09 in [7]; -0.179 with Torsin-1A (Homo sapiens) [8]; 0.251 with Torsin-1A (Homo sapiens) [9]; 2.17 in [10]. In addition, the z-score is -6.25 (inactive) in assay [2], 0.813 (inactive) in [3], 0.0776 (inactive) in [4] and 1.12 (inactive) in assay [5].
As for `CCOC(=O)C1=CC[C@@H](c2cccc(Cl)c2)N(S(=O)(=O)c2ccc(C)cc2)[C@H]1c1ccc(C#N)cc1`, the composite z-score in [1] was determined as 0.473; in assay [6], 1.15; in [7] it was 0.0627; in the assay with Torsin-1A (Homo sapiens) [8] it was 0.384; with Torsin-1A (Homo sapiens) [9], 0.788; in [10], 0.741. For the same compound, the z-score in assay [2] was -1.1 (inactive); in [3] it was 0.494 (inactive); in [4], -0.228 (inactive); in assay [5] it was 0.119 (inactive).
With `CC(C)NC(=O)[C@@]1(c2ccc([N+](=O)[O-])cc2)CC(=O)N(C(C)C)[C@@H]1c1ccc(CO)cc1`, the composite z-score in assay [1] was -0.666; in [6], -1.26; in [7], -0.203; with Torsin-1A (Homo sapiens) [8], 0.592; with Torsin-1A (Homo sapiens) [9], 1.28; in assay [10] it was -0.502. Also, the z-score in assay [2] is -3.49 (inactive); in assay [3], -0.707 (inactive); in [4], 0.522 (inactive); in assay [5], -0.205 (inactive).
Turning to `COc1cc(NN2C(C(O)c3ccccc3)C=CC3C(=O)N(c4ccccc4)C(=O)C32)cc(OC)c1OC` (stereo not given), the composite z-score in assay [1] came to 0.421; in assay [6], 0.148; in [7] it was 0.0829; with Torsin-1A (Homo sapiens) [8], 0.179; with Torsin-1A (Homo sapiens) [9], 0.989; in assay [10], 0.89. The z-score in assay [2] was -3.47 (inactive); in assay [3], -0.525 (inactive); in assay [4], 0.433 (inactive); in assay [5], -0.557 (inactive).
Turning to `CCCNC(=O)[C@@]1(C)c2ccccc2C(=O)N(Cc2ccc(OC(F)(F)F)cc2)[C@H]1c1ccc(CO)cc1`, the composite z-score in assay [1] was -0.0508; in assay [6], -0.456; in [7] it was 0.249; with Torsin-1A (Homo sapiens) [8] it was 0.243; with Torsin-1A (Homo sapiens) [9] it was 0.6; in [10] it was 0.628. Moreover, the z-score in assay [2] is -2.65 (inactive); in [3], 0.28 (inactive); in assay [4] it was -0.0259 (inactive); in assay [5] it was -0.326 (inactive).
With `CO[C@H]1O[C@H](CO)[C@@H](OC(=O)Nc2ccccc2-c2ccccc2)[C@H](OC(=O)Nc2ccccc2-c2ccccc2)[C@H]1OC(=O)Nc1ccccc1-c1ccccc1`, the composite z-score is 0.764 in assay [1]; 0.244 in assay [6]; 0.243 in assay [7]; 0.93 in the assay with Torsin-1A (Homo sapiens) [8]; 0.885 with Torsin-1A (Homo sapiens) [9]; 1.61 in assay [10]. In addition, the z-score was -3.73 (inactive) in [2], -0.587 (inactive) in assay [3], 1.65 (inactive) in assay [4] and -0.823 (inactive) in assay [5].
On to `O=C1OCC=C[C@H]2OC34C=CCN(c5ccc6ccccc6c5)C(=O)[C@H]3N(CCO)C(=O)[C@@H]4[C@@H]12` (stereo not given in full), for which the composite z-score in assay [1] was -1.26; in assay [6], -0.74; in assay [7], -0.0427; with Torsin-1A (Homo sapiens) [8], -2.04; in the assay with Torsin-1A (Homo sapiens) [9], -2.02; in assay [10] it was -0.25. Besides, the z-score in assay [2] was -0.168 (inactive); in assay [3], 1.89 (inactive); in assay [4], 1.14 (inactive); in assay [5], 0.492 (inactive).
For `C=CC[C@]1(C(=O)NCCN2CCOCC2)N=C(c2ccc(OCCCO)cc2)O[C@H]1c1ccccc1N=[N+]=[N-]`, the composite z-score in [1] is 0.038; in assay [6], 1.23; in [7], 0.126; in the assay with Torsin-1A (Homo sapiens) [8] it was 0.17; with Torsin-1A (Homo sapiens) [9], -0.0097; in assay [10] it was 0.255. The z-score in assay [2] was -1.76 (inactive); in assay [3], 0.672 (inactive); in assay [4], 2.66 (inactive); in [5], -1.37 (inactive).
